Reference: PubChem BioAssay (NCATS)
Records with an inconclusive call do not appear. Active and inactive are the calls of the source. The call rests on the fitted dose curve; in most records, active means well fitted inhibition curve with a large enough effect; inconclusive means small, poorly fitted or top-dose-only effect; inactive means flat fitted curve, though single readings scatter.

Legend:
[1] = biological target: Ubiquitin carboxyl-terminal hydrolase 1 (Homo sapiens) (UniProt O94782); experiment: Inhibitors of USP1/UAF1: Pilot qHTS (AID 504865);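 further: rhodamine fluorescence freed from ubiquitin-rhodamine substrate followed over time; top concentration of the series differs between compounds; nearly all actives have a fitted effect of over 35% in size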
Summary of the method: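 Deubiquitinase activity followed as kinetic rhodamine fluorescence release from 150 nM Ub-Rho. 1 nM USP1/UAF1 with compound, after 15 min room-temperature preincubation, in HEPES pH 7.8 buffer containing TCEP, EDTA, BSA and Tween-20.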

[2] = tested on: 7G8; experiment: qHTS profiling for inhibitors of Plasmodium falciparum proliferation (AID 504749); further: nearly all actives have a fitted effect of over 60% in size; further: potency means the concentration at half of the fitted maximal effect; conditions: P. falciparum in erythrocytes, SYBR Green DNA, 72 h; series mostly up to 28.7 µM
Summary of the method: (§1)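 P. falciparum-infected erythrocytes (0.3% parasitemia, 2.5% hematocrit) incubated with compound 72 h at 37 C, 5% CO2. Parasite DNA detected by SYBR Green after lysis, overnight at room temperature; normalised to 0.29 uM artemisinin and DMSO.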

[3] = tested on: ATS95; experiment: as above; conditions: P. falciparum in erythrocytes, SYBR Green DNA, 72 h; series mostly up to 28.7 µM
Summary of the method: as §1

[4] = tested on: CP217; experiment: as above; conditions: P. falciparum in erythrocytes, SYBR Green DNA, 72 h; series mostly up to 28.7 µM
Summary of the method: as §1

[5] = tested on: CP260; experiment: as above; conditions: P. falciparum in erythrocytes, SYBR Green DNA, 72 h; series mostly up to 28.7 µM
Summary of the method: as §1

[6] = tested on: CP335; experiment: as above; conditions: P. falciparum in erythrocytes, SYBR Green DNA, 72 h; series mostly up to 28.7 µM
Summary of the method: as §1

[7] = tested on: DIV14; experiment: as above; conditions: P. falciparum in erythrocytes, SYBR Green DNA, 72 h; series mostly up to 28.7 µM
Summary of the method: as §1

[8] = tested on: DIV17; experiment: as above; conditions: P. falciparum in erythrocytes, SYBR Green DNA, 72 h; series mostly up to 28.7 µM
Summary of the method: as §1

[9] = tested on: DIV30; experiment: as above; conditions: P. falciparum in erythrocytes, SYBR Green DNA, 72 h; series mostly up to 28.7 µM
Summary of the method: as §1

[10] = tested on: P94_40; experiment: as above; conditions: P. falciparum in erythrocytes, SYBR Green DNA, 72 h; series mostly up to 28.7 µM
Summary of the method: as §1

[11] = tested on: PAD; experiment: as above; conditions: P. falciparum in erythrocytes, SYBR Green DNA, 72 h; series mostly up to 28.7 µM
Summary of the method: as §1

[12] = tested on: SC27B; experiment: as above; conditions: P. falciparum in erythrocytes, SYBR Green DNA, 72 h; series mostly up to 28.7 µM
Summary of the method: as §1

[13] = tested on: TAB113; experiment: as above; conditions: P. falciparum in erythrocytes, SYBR Green DNA, 72 h; series mostly up to 28.7 µM
Summary of the method: as §1

[14] = tested on: TAB165; experiment: as above; conditions: P. falciparum in erythrocytes, SYBR Green DNA, 72 h; series mostly up to 28.7 µM
Summary of the method: as §1

[15] = tested on: CP247; experiment: as above; conditions: P. falciparum in erythrocytes, SYBR Green DNA, 72 h; series mostly up to 28.7 µM
Summary of the method: as §1

[16] = tested on: C2A; experiment: as above; conditions: P. falciparum in erythrocytes, SYBR Green DNA, 72 h; series mostly up to 28.7 µM
Summary of the method: as §1

[17] = tested on: CP250; experiment: as above; conditions: P. falciparum in erythrocytes, SYBR Green DNA, 72 h; series mostly up to 28.7 µM
Summary of the method: as §1

[18] = tested on: CP291; experiment: as above; conditions: P. falciparum in erythrocytes, SYBR Green DNA, 72 h; series mostly up to 28.7 µM
Summary of the method: as §1

[19] = tested on: CP191; experiment: as above; conditions: P. falciparum in erythrocytes, SYBR Green DNA, 72 h; series mostly up to 28.7 µM
Summary of the method: as §1

[20] = tested on: 3D7; experiment: as above; conditions: P. falciparum in erythrocytes, SYBR Green DNA, 72 h; series mostly up to 28.7 µM
Summary of the method: as §1

Measured: Potency

Chain of Ubiquitin carboxyl-terminal hydrolase 1 (Homo sapiens) (O94782 whole entry, looked up): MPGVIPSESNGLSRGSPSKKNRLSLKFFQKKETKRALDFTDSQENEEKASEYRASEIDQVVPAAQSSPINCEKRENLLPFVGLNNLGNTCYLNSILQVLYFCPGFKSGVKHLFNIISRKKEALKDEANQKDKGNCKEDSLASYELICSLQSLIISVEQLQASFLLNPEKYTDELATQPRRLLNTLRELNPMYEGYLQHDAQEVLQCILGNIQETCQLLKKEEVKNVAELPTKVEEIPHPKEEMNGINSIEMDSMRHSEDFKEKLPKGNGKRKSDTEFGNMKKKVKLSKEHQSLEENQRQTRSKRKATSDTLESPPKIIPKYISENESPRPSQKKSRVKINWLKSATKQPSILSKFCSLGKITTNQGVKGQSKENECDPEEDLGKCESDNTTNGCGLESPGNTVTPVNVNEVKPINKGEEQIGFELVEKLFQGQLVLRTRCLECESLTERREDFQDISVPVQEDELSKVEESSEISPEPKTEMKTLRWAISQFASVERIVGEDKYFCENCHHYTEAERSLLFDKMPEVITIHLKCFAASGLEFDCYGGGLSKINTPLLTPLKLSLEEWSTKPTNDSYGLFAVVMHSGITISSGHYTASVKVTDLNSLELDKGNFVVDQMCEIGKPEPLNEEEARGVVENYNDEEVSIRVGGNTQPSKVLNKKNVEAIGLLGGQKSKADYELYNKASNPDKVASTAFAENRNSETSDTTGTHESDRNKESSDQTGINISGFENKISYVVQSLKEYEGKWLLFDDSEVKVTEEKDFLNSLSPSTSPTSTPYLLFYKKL

CN(C)CC[C@@](O)(c1ccccc1)c1ccccc1Cl
inactive: [1]
active: [2] 3.55 µM | [3] 11.2 µM | [4] 12.6 µM | [5] 10 µM | [6] 7.57 µM | [7] 6.75 µM | [8] 6.75 µM | [9] 10.7 µM | [10] 6.31 µM | [11] 11.2 µM | [12] 5.62 µM | [13] 11.2 µM | [14] 6.31 µM

C[C@H](CN1c2ccccc2Sc2cccnc21)N(C)C
active: [3] 11.2 µM | [15] 3.98 µM | [5] 8.91 µM | [6] 6.01 µM | [7] 4.78 µM | [8] 4.78 µM | [12] 8.91 µM | [13] 12.6 µM | [14] 11.2 µM
inactive: [1]

COc1ccc(C(=O)/C(Br)=C/C(=O)O)cc1
active: [2] 10 µM
inactive: [1] | [16] | [15] | [17] | [5] | [18] | [7] | [10] | [11]

C=C1C(n2cnc3c(=O)[nH]c(N)nc32)C[C@H](O)[C@H]1CO (some centres undefined)
active: [2] 12.6 µM
inactive: [1] | [16] | [19] | [4] | [15] | [9] | [10] | [11] | [12] | [13] | [14]

CC(C)(C)NC[C@H](O)CSc1nc(-c2ccc(C(N)=O)s2)cs1
inactive: [1] | [20] | [3] | [16] | [19] | [4] | [15] | [17] | [18] | [6] | [9] | [10] | [11] | [12] | [14]

COC(=O)C1C2CC3c4[nH]c5cc(OC)ccc5c4CCN3CC2CC(OC)C1OC (centres undefined)
inactive: [1] | [20] | [3] | [16] | [19] | [4] | [15] | [17] | [5] | [18] | [6] | [10] | [11] | [12] | [13] | [14]

CC1=C[C@@H](O)CC(C)(C)[C@@H]1/C=C/C(C)=C/C=C/C(C)=C/C=C/C=C(C)/C=C/C=C(C)/C=C/C1=C(C)C[C@H](O)CC1(C)C
inactive: [19] | [17] | [18]
active: [20] 10 µM | [2] 10 µM | [7] 12 µM

C=C1/C(=C\C=C2/CCC[C@]3(C)[C@@H]([C@H](C)/C=C/[C@@H](O)C4CC4)CC[C@@H]23)C[C@@H](O)C[C@@H]1O
inactive: [20] | [3] | [16] | [19] | [4] | [15] | [6] | [7] | [8] | [9] | [11] | [12] | [13]

CC1(C)O[C@@H]2C[C@H]3[C@@H]4CCC5=CC(=O)C=C[C@]5(C)[C@H]4C(O)C[C@]3(C)[C@]2(C(=O)CO)O1 (some centres undefined)
inactive: [1] | [20] | [3] | [16] | [19] | [4] | [15] | [17] | [18] | [6] | [7] | [9] | [10] | [13]

CCC(C)C(N)C(=O)O (centres undefined)
inactive: [1] | [20] | [2] | [3] | [16] | [19] | [4] | [15] | [17] | [5] | [18] | [6] | [7] | [8] | [9] | [10] | [11] | [12] | [13] | [14]

C=C1CC[C@H](O)C/C1=C/C=C1\CCC[C@]2(C)[C@@H]([C@H](C)CCCC(C)(C)O)CC[C@@H]12
active: [2] 10 µM | [15] 8.91 µM | [8] 15.1 µM | [9] 9.53 µM | [14] 12.6 µM
inactive: [18]

O=C(O)C[CH2][Ge](=[O])[O][Ge](=[O])[CH2]CC(=O)O
inactive: [1] | [2] | [3] | [16] | [19] | [4] | [15] | [17] | [5] | [18] | [6] | [7] | [8] | [9] | [10] | [11] | [12] | [13] | [14]

CC1CCC(O)C/C1=C\C=C1/CCCC2(C)C1CCC2C(C)/C=C/C(C)C(C)C (centres undefined)
inactive: [3] | [16] | [19] | [4] | [17] | [5] | [18] | [12] | [13] | [14]

CC(C)CCCC(C)C1CC(=O)C2=C3CCC4CC(O)CCC4(C)C3CCC21C (centres undefined)
inactive: [3] | [16] | [19] | [4] | [15] | [17] | [18] | [7] | [8] | [9] | [10] | [11] | [12] | [14]

CNC1CCc2cc(OC)c(OC)c(OC)c2-c2ccc(OC)c(=O)cc21 (centres undefined)
inactive: [1] | [3] | [16] | [19] | [4] | [17] | [5] | [18] | [6] | [10] | [11] | [12] | [13] | [14]

Cc1cc(O)c2c(c1)OC1(C)CCC3C(C)(C)CCCC34COC2C14 (centres undefined)
active: [2] 8.91 µM | [7] 8.49 µM | [8] 15.1 µM | [13] 8.91 µM
inactive: [16] | [5] | [18]

CC1=C(c2ccc(NN=C(C#N)C#N)cc2)NNC(=O)C1
inactive: [20] | [3] | [16] | [19] | [4] | [17] | [18] | [6] | [7] | [9] | [10] | [11] | [12] | [14]
